Source: PubChem BioAssay AID1159580 (chemical genetic matrix, 2015)
Several values for one entry are separate records, joined by “and”; a condition that tells them apart may be missing. Identical values can stand only once. The campaign covered roughly 5,500 compounds. About 2,000 (36%) were called active. Inconclusive results (about 18%) are left out. No stated cut-off is given here; in the data, active means normalized growth mostly below about 0.91 (no sharp cut-off); inconclusive means no clear call, values can overlap the other calls; inactive means mostly above about 0.92. This is one part of the list.

Assay: chemical genetic growth profiling, strain panel (AID 1159580);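 further: tested at 20 µM; growth read once vehicle control cultures reached saturation at 30 °C; 1 = growth at the plate median or of vehicle wells; lower values mean less growth of the strain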
Details: S. cerevisiae deletion strains, growth OD

Measured: normalized growth

CCCCCC(=O)O[C@]1(C(C)=O)CCC2C3CCC4=CC(=O)CC[C@]4(C)C3CC[C@@]21C (some centres undefined)
inactive: locus YAL013W, strain DEP1, active compounds read low 1.02 | locus YAL021C, strain ccr4, active compounds read low 1 | locus YAL026C, strain drs2, active compounds read low 1.03 | locus YAL030W, strain snc1, active compounds read low 1 | locus YBL061C, strain skt5, active compounds read low 1 | locus YBR009C, strain hhf1, active compounds read low 1.01 | locus YBR021W, strain FUR4, active compounds read low 0.948 | locus YBR023C, strain chs3, active compounds read low 0.985 | locus YBR171W, strain sec66, active compounds read low 0.993 | locus YBR229C, strain ROT2, active compounds read low 1.01 | locus YBR231C, strain swc5, active compounds read low 0.991 | locus YBR279W, strain paf1, active compounds read low 1 | locus YCL011C, strain gbp2, active compounds read low 1.01 | locus YCL016C, strain dcc1, active compounds read low 1 | locus YCL029C, strain bik1, active compounds read low 1.01 | locus YCL061C, strain MRC1, active compounds read low 0.971 | locus YCL069W, strain vba3, active compounds read low 1.01 | locus YCR088W, strain abp1, active compounds read low 0.995 | locus YDL005C, strain med2, active compounds read low 0.996 | locus YDL035C, strain GPR1, active compounds read low 1.02 | locus YDL040C, strain nat1, active compounds read low 1.01 | locus YDL074C, strain BRE1, active compounds read low 1.01 | locus YDL101C, strain DUN1, active compounds read low 1.01 | locus YDL134C, strain PPH21, active compounds read low 1.01 | locus YDL185W, strain tfp1, active compounds read low 1.02 | locus YDL192W, strain arf1, active compounds read low 1.01 | locus YDR001C, strain nth1, active compounds read low 1.01 | locus YDR069C, strain doa4, active compounds read low 0.995 | locus YDR101C, strain arx1, active compounds read low 1.01 | locus YDR137W, strain rgp1, active compounds read low 1.01 | locus YDR150W, strain NUM1, active compounds read low 1.02 | locus YDR159W, strain sac3, active compounds read low 0.976 | locus YDR162C, strain NBP2, active compounds read low 0.996 | locus YDR195W, strain ref2 1.02 | locus YDR297W, strain sur2, active compounds read low 1 | locus YDR318W, strain mcm21, active compounds read low 1 | locus YDR334W, strain swr1, active compounds read low 0.999 | locus YDR335W, strain msn5, active compounds read low 1.01 | locus YDR388W, active compounds read low 1.01 | locus YDR392W, strain spt3, active compounds read low 0.91 | locus YDR502C, strain sam2, active compounds read low 1.01 | locus YEL003W, strain gim4, active compounds read low 1.02 | locus YEL037C, strain rad23, active compounds read low 1 | locus YEL061C, strain CIN8 (second series), active compounds read low 1 | locus YEL061C, strain CIN8, active compounds read low 1 | locus YER015W, strain faa2, active compounds read low 0.997 | locus YER016W, strain bim1, active compounds read low 0.988 | locus YER110C, active compounds read low 1.02 | locus YER111C, strain swi4, active compounds read low 0.991 | locus YER155C, strain BEM2 (second series), active compounds read low 1.01 | locus YER155C, strain BEM2, active compounds read low 1.01 | locus YER167W, strain BCK2, active compounds read low 1.01 | locus YFR010W, strain ubp6, active compounds read low 1.02 | locus YGL078C, strain dbp3, active compounds read low 1.01 | locus YGL086W, strain mad1, active compounds read low 1.01 | locus YGL167C, strain pmr1, active compounds read low 0.989 | locus YGL173C, strain kem1, active compounds read low 1.01 | locus YGL227W, strain vid30, active compounds read low 1 | locus YGL240W, strain doc1, active compounds read low 0.976 | locus YGL248W, strain PDE1, active compounds read low 1.01 | locus YGL253W, strain hxk2, active compounds read low 1.01 | locus YGR135W, strain pre9, active compounds read low 1.01 | locus YGR252W, strain gcn5, active compounds read low 0.974 | locus YHR013C, strain ard1, active compounds read low 1.01 | locus YHR027C, strain rpn1, active compounds read low 0.999 | locus YHR030C, strain SLT2, active compounds read low 1.03 and 0.978 | locus YHR079C, strain IRE1 (second series), active compounds read low 1.01 | locus YHR079C, strain IRE1, active compounds read low 0.976 | locus YHR094C, strain hxt1, active compounds read low 1 | locus YHR129C, strain ARP1, active compounds read low 1.01 | locus YHR142W, strain chs7, active compounds read low 1.02 | locus YHR200W, strain rpn10, active compounds read low 1.01 | locus YIL066C, strain RNR3, active compounds read low 1.02 | locus YIL073C, strain SPO22, active compounds read low 1.04 | locus YIL125W, strain kgd1, active compounds read low 1.01 | locus YIR030C, strain dcg1, active compounds read low 1.01 | locus YJL092W, strain hpr5, active compounds read low 1.01 | locus YJL095W, strain BCK1 (second series), active compounds read low 1 | locus YJL095W, strain BCK1, active compounds read low 1.02 and 0.987 | locus YJL115W, strain asf1, active compounds read low 1 | locus YJL129C, strain trk1, active compounds read low 0.946 | locus YJL134W, strain LCB3, active compounds read low 0.98 | locus YJL154C, strain vps35, active compounds read low 1.02 | locus YJL164C, strain tpk1, active compounds read low 1.01 | locus YJL166W, strain qcr8, active compounds read low 1 | locus YJL168C, strain set2, active compounds read low 1.01 | locus YJL187C, strain SWE1 (second series), active compounds read low 1.01 | locus YJL187C, strain SWE1, active compounds read low 0.997 | locus YJR043C, strain POL32, active compounds read low 1.01
